pPAFAH inh: pPAFAH enzyme inhibitors, primary screen, biochemical, fluorescence polarization, human. Platelet-activating factor acetylhydrolase (Homo sapiens), Q13093. recombinant pPAFAH, FP-rhodamine probe fluorescence polarization. inhibition, % at 3.39 µM. 330,000 compounds, 1.5% hits. AID 463082, 2010;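 active = inhibition above the mean inhibition across the screen plus 3 SD, cut at about 25% in these data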;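 note: inhibitors block binding of the rhodamine activity-based probe so polarization drops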
PAFAH2 FP inh: PAFAH2 enzyme inhibitors, primary screen, biochemical, fluorescence polarization, human | Platelet-activating factor acetylhydrolase 2, cytoplasmic (Homo sapiens), Q99487 | recombinant PAFAH2, FP-rhodamine activity probe | inhibition, % at 3.39 µM | 340,000 compounds, 0.99% hits | AID 492956, 2010;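 active = inhibition above the mean over all tested compounds plus 3 SD, cut at about 30% in these data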;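 note: inhibitors block probe labeling of enzyme so polarization drops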
PKA-R2B activ: activators of PKA-R2B holoenzyme, primary screen, biochemical, fluorescence polarization, Cy5-IP20, human. AID 504700, 2011. PKA-R2B holoenzyme dissociation; R2B truncated from residue 108, S112A mutant; 0% DMSO only, 100% 113 µM cGMP. 340,000 compounds, 0.079% hits. activation, % at 11.4 µM. cAMP-dependent protein kinase catalytic subunit beta (Homo sapiens) + cAMP-dependent …;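 active = activation above a cutoff set at the mean over all compounds plus 3 SD, cut at about 18% in these data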;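 note: higher means more holoenzyme dissociation and a rise in polarization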
PKA-R1A act: activators of PKA-R1A holoenzyme, primary screen, biochemical, fluorescence polarization, Cy5-IP20, bovine R1A, mouse PKAc; 340,000 compounds, 0.083% hits; activation, % at 11.4 µM; PKA-R1A dissociation; scaled: DMSO 0%, 113 µM cGMP 100%; cAMP-dependent protein kinase type I-alpha regulatory subunit (Bos taurus) + …; AID 504707, 2011;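 active = percent activation above the mean of all tested compounds plus 3 SD, cut at about 19% in these data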;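 note: higher means more PKAc released from R1A so a rise in polarization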
PAFAH1B3 FP inh: PAFAH1B3 enzyme inhibitors, primary screen, biochemical, fluorescence polarization, human | inhibition, % at 3.39 µM | recombinant PAFAH1B3, FP-rhodamine probe | 340,000 compounds, 0.28% hits | Platelet-activating factor acetylhydrolase IB subunit alpha1 (Homo sapiens), Q15102;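 active = inhibition above the screen-wide average of all tested compounds plus 3 SD, cut at about 25% in these data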
Target sequence (Q15102 whole entry, looked up): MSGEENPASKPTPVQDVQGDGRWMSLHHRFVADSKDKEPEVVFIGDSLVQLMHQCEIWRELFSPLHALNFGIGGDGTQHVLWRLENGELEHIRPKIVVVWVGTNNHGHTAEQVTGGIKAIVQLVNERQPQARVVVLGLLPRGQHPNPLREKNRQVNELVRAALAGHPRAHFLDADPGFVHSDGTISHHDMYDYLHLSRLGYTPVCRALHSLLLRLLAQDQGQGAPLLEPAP
PAFAH1B2 inh: PAFAH1B2 enzyme inhibitors, primary screen, biochemical, fluorescence polarization, human; Platelet-activating factor acetylhydrolase IB subunit alpha2 (Homo sapiens), P68402; recombinant PAFAH1B2, FP-rhodamine activity probe; inhibition, % at 3.39 µM; 340,000 compounds, 1.2% hits; AID 492953, 2010;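 active = inhibition above the mean of all tested compounds plus 3 SD, cut at about 24% in these data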
Target sequence (P68402 whole entry, looked up): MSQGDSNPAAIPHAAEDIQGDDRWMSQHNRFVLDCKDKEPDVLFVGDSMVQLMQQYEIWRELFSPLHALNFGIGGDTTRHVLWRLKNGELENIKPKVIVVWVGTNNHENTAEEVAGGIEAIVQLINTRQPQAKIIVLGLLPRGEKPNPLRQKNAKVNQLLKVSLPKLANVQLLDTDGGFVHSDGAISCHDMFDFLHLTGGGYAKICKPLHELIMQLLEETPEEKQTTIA
Large screens that a line does not name were inactive. Only some compounds are listed: those with a hit (about 2.6% of all), similar ones and a draw of the others.

CCCn1nnc(NC(=S)NC(=O)/C=C/c2ccco2)n1	pPAFAH inh 26
Cc1ccc(CS(=O)(=O)Cc2ccc(C(=O)NC3CC3)o2)cc1	none
O=C(COC(=O)c1ccc2ccccc2n1)Nc1ncc(C(F)(F)F)cc1Cl	pPAFAH inh 26
N=C1/C(=C\c2ccc(SCc3ccccc3)o2)C(=O)N=C2SC(CC(=O)N3CCOCC3)=NN12	pPAFAH inh 30
Cc1cc(S(=O)(=O)Nc2ccc(C(=O)NCC3(N(C)C)CCCCC3)cc2)ccc1F	none
CCCCn1c(=O)[nH]c2nc3cc(NC(C)=O)ccc3nc2c1=O	none
O=C(CNC(=O)c1ccccc1F)N/N=C\C=C\c1ccccc1	none
c1ccc(Nc2ccnc(Nc3ccccc3)n2)cc1	none
CC(=O)Nc1ccc(S(=O)(=O)NC(CC(=O)NCCCN2CCOCC2)C(C)C)cc1 (stereo not drawn)	none
CCNC(=S)NNC(=O)c1cc(-c2ccc(OCC)cc2)nc2ccccc12	pPAFAH inh 27
Cc1ccc(C)n1-c1sc2c(c1C(=O)O)CCCC2	pPAFAH inh 26
COc1ccc(C(=O)COC(=O)c2ccc3c(c2)OCO3)c(OC)c1	none
O=C1S/C(=C\C=C\c2ccco2)C(=O)N1c1ccccc1	pPAFAH inh 26
CC(C)C1Nc2ccc(S(N)(=O)=O)cc2C2C=CCC21 (stereo not drawn)	PAFAH1B2 inh 32
Clc1ccc(N2CCN(/N=C/c3ccncc3)CC2)cc1	PAFAH1B2 inh 27
O=C(Nc1ncccc1O)c1ccc(S(=O)(=O)NCc2ccco2)cc1	none (no result: pPAFAH inh, PAFAH2 FP inh, PAFAH1B3 FP inh, PAFAH1B2 inh)
Cc1ccc(-c2c3c([nH]c(=S)c2C#N)CCCC3)o1	pPAFAH inh 25
N#Cc1c(NC(=O)Cn2cnc3ccccc3c2=O)oc(-c2ccccc2)c1-c1ccccc1	PAFAH1B2 inh 29
O=C(/C=C/c1ccc(-c2ccccc2)o1)c1ccccc1	pPAFAH inh 26.6
C[C@@H]1CCCCO[C@H](CN(C)S(=O)(=O)c2ccccc2)[C@@H](C)CN([C@H](C)CO)C(=O)c2cc(NC(=O)Cc3ccccc3)ccc2O1	none (no result: pPAFAH inh, PAFAH2 FP inh, PAFAH1B3 FP inh, PAFAH1B2 inh)
CC1=NN(c2cccc(F)c2)C(=O)/C1=C/c1ccc(N(C)C)cc1	none
CCCc1ccc(-c2cc(C(=O)NN3CCOCC3)c3ccccc3n2)cc1	none
CNc1nc(NCCOC23CC4CC(CC(C4)C2)C3)nc(OCC(F)(F)F)n1	PAFAH1B2 inh 31.3
NS(=O)(=O)c1ccc(CNS(=O)(=O)c2ccc3c(c2)OCCO3)cc1	none
Cc1cc(C(=O)OCC(=O)NC2CC2)ccc1[N+](=O)[O-]	none
Cc1ccc(S(=O)(=O)N2CCC(C(=O)N3CCc4ccccc43)CC2)cc1C	none (no result: pPAFAH inh)
CC(Oc1ccc(Br)cc1)C(=O)Nc1ccc(S(=O)(=O)Nc2nccs2)cc1 (stereo not drawn)	PAFAH1B2 inh 28
O=C(COC(=O)c1ccccc1SCC(=O)N1CCCC1)NC1CCS(=O)(=O)C1 (stereo not drawn)	none
O=C(O)c1ccn2c(C(=O)c3ccc(Cl)cc3)c(-c3ccccc3)cc2c1	PAFAH1B2 inh 59.0
COc1cccc(NC(=O)COC(=O)CC2CC3CCC2C3)c1 (stereo not drawn)	pPAFAH inh 33.6, PAFAH2 FP inh 78.1
Cc1nc2ccc(S(=O)(=O)NCC(=O)NCCc3ccc(Cl)cc3)cc2s1	PAFAH1B2 inh 25
O=C(Nc1ccc(S(=O)(=O)Nc2nccs2)cc1)c1nn(-c2ccccc2)ccc1=O	pPAFAH inh 25
O=C(CSc1nc(-c2ccccc2)cc(=O)[nH]1)Nc1ccc(F)c(F)c1	none
CCN1C=C(C(C)=O)C(=O)CC1	none (no result: pPAFAH inh)
COc1ccc(C(=O)c2coc(-c3ccccc3C(=O)O)c2C(=O)O)cc1	none
O=C(NCCCN1CCCC1=O)c1cccc(S(=O)(=O)Nc2ccc(F)cc2)c1	pPAFAH inh 34.1
Cc1ccc(S(=O)(=O)N2CCOCC2)cc1C(=O)Nc1ccc(N2CCCCCC2)cc1	none (no result: pPAFAH inh)
